Where “and” joins values, the source holds several entries; their conditions need not be identical. Equal entries are not always repeated. Screen size: about 16,000 compounds; about 4,000 (25%) were called active. Inconclusive results (about 26%) are left out. The call rests on the fitted dose curve; in most records, active means well fitted curve in the direction sought with a large enough effect; inconclusive means small, poorly fitted or top-dose-only effect, or effect the other way; inactive means no such curve, though single readings can be large or run the other way. Only a sample is shown. The source holds several records for some structures; these can differ, active in one and inactive in another.
These compounds were tested against Cytochrome P450 2C9 (Homo sapiens) (UniProt P11712) (assay: Cytochrome panel assay with activity outcomes). Details: recombinant CYP, pro-luciferin dealkylation, luminescence, p450-cyp2c9; series mostly up to 57.1 µM; activity, negative = inhibition: at the top concentration.
Cytochrome P450 2C9 (Homo sapiens), sequence (P11712 whole entry, looked up): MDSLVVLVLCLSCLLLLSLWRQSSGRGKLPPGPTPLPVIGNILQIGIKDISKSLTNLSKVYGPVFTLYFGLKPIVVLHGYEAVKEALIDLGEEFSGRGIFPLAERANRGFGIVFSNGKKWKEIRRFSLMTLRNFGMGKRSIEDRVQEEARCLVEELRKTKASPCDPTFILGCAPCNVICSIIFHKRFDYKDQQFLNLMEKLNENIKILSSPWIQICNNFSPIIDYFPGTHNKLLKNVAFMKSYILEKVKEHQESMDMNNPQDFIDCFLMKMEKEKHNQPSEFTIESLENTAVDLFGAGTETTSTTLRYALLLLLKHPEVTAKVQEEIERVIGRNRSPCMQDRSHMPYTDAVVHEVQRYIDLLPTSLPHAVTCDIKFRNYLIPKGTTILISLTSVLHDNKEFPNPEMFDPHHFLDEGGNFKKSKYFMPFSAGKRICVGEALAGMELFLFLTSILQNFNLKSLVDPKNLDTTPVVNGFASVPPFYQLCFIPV
On the % scale 0 is the no-effect control and ±100 the full control effect.

SMILES | activity, negative = inhibition | AC50
COCC(=O)N1CCC2(CCCN(c3cccc(-c4ccccc4)c3)C2)CC1 |  | 25.1 µM (active)
CC(C)(C)c1ccc(OCC(=O)O)c(Cl)c1 | -19.9% [at 11.4 µM] (inactive) | 
FC(F)(F)c1ccc(N2CCN(c3cc(-c4ccccc4)nc4ncnn34)CC2)nc1 |  | 2.24 µM (active)
O=C1CC2(CCCC2)CC(=O)N1CCCCNC[C@H]1COc2ccccc2O1 | -16.7% (inactive) | 
N[C@@H](C(=O)O)c1ccc(C(=O)O)c(C(=O)O)c1 |  | 12.6 µM (active) and inactive
O=C1c2ccccc2C(=O)N1CCCCN(C(=O)c1cccc([N+](=O)[O-])c1)c1ccc(Cl)cc1 |  | 7.08 µM (active)
O=C(c1cccc(F)c1)N1CCC2(CCCN(Cc3ccccc3)C2)CC1 | 12.2% (inactive) | 
O=S(=O)(c1ccccc1)N1N=C(c2cccs2)CC1c1ccc(Br)cc1 (configuration not stated) |  | 1.41 µM (active)
O=c1c(CCc2ccccc2)nc2cnc(Oc3cccc(Cl)c3)nc2n1C[C@H]1CCCO1 |  | 6.31 µM (active)
Cc1noc(C)c1C(=O)N1CCC[C@@]2(CCN(Cc3nccs3)C2)C1 | -1.28% (inactive) | 
Cc1cc(C(C)(C)C)c(OCCCN2CCOCC2)c(C(C)(C)C)c1 | -0.273% [at 11.4 µM] (inactive) | 
O=C(OCc1nnc(-c2ccccc2)o1)c1ccc2c(c1)OCCO2 |  | 7.94 µM (active)
c1ccc(C2OCC3(CO2)COC(c2ccccc2)OC3)cc1 (configuration not stated) | -37.5% (inactive) | 
c1ccc([C@H](CCN2CCCC2)c2ccccn2)cc1 | 10.4% [at 11.4 µM] (inactive) | 
CC1(C)[C@@H]2CC[C@]1(CC(=O)O)[C@H](Cl)C2 | 4.29% [at 11.4 µM] (inactive) | 
O=C(Nc1nnc(C2CC2)s1)c1cc(S(=O)(=O)N2CCN(c3ccccc3)CC2)ccc1Cl |  | 7.08 µM (active)
CCCOc1ccc(C2C(=O)N(C3CCCCC3)CC(=O)N2C2CC2)cc1OC (configuration not stated) |  | 10 µM (active)
COC(=O)N1CCC2(CCCN(Cc3nccs3)C2)CC1 | -13.7% (inactive) | 
Cn1c(=O)c2[nH]c(SCc3ccccn3)nc2n(C)c1=S |  | 3.16 µM (active)
Cc1ccc(S(=O)(=O)N(Cc2ccccc2)c2ccccc2C(=O)NCc2ccco2)cc1 |  | 0.0398 µM (active)
Cc1noc(C)c1-c1ccc2ncnc(N(C)Cc3ccco3)c2c1 | -29% [at 2.29 µM] (inactive) | 
O=C(O)CNCCc1ccccc1 | 12.3% [at 11.4 µM] (inactive) | 
Cc1cccc(OCC(=O)N/N=C\C=C\c2ccc3c(c2)OCO3)c1C | 8.15% (inactive) | 

SMILES | activity, negative = inhibition | AC50
CCN(CC)CCCNC(=O)CC1Sc2ccccc2NC1=O (configuration not stated) | -23.3% (inactive) | 
O=S(=O)(c1ccccc1)N1CCC[C@@]2(CCN(c3ccncc3)C2)C1 |  | 15.8 µM (active)
CC(C)(C)c1ccc(C2CC2C(=O)N/N=C\c2cc3ccccc3nc2Cl)cc1 (configuration not stated) |  | 3.55 µM (active)
COc1ccc(-c2cc(C(=O)Nc3cnn(Cc4ccccc4C)c3)no2)cc1OC | -8.16% (inactive) | 
COc1ccc(C(C(=O)NC2CCCCC2)N(C(=O)c2sc(C)nc2C)c2ccc(C(C)=O)cc2)cc1 (configuration not stated) |  | inactive
Cc1ccc(CS(=O)(=O)CCC(=O)NCCCN2CCCC2)cc1 | -9.15% (inactive) | 
C[C@H](O/N=C1/[C@H]2O[C@@H]2[C@@H](O)[C@H]2[C@H]1CCn1c(=O)n(-c3ccccc3)c(=O)n12)c1cn([C@H](CO)Cc2ccccc2)nn1 | -5.06% [at 11.4 µM] (inactive) and -0.376% [at 11.4 µM] (inactive) | 
COCCn1c(=O)c(-c2ccccc2)nc2cnc(Oc3ccccc3)nc21 |  | 10 µM (active)
COc1ccc(-c2nc(-c3cccc(C)c3)nc(N3CCN(C)CC3)c2C#N)cc1 |  | 7.94 µM (active)
NS(=O)(=O)c1ccc(N=C2C(=O)Nc3ccccc32)cc1 | 0.554% [at 11.4 µM] (inactive) | 
Cc1ccc(C)c(Cn2c(C(=O)OC(C)C)cc3c2ccn3C)c1 |  | 8.91 µM (active)
COC(=O)C1=C(C)OC(N)=C(C#N)C1C1CCCCC1 (configuration not stated) |  | 10 µM (active)
NNC(=O)[C@@H](O)[C@H](O)[C@H](O)CO | -4.21% [at 11.4 µM] (inactive) | 
NS(=O)(=O)c1cc2c(cc1Cl)=NC(CCC(=O)O)=NS=2(=O)O | 3.24% [at 11.4 µM] (inactive) | 
CC(C)(C)C(=O)Nc1cccc(-c2nc3ccccc3c(=O)o2)c1 |  | 12.6 µM (active)
Cn1cccc1C(=O)N1CCC2(CC1)CCN(C(c1ccccc1)c1ccccc1)CC2 | 12.5% (inactive) | 
CCOc1ccc(/C(O)=C2\C(=O)C(=O)N(CCOCCO)C2c2ccccc2OC)cc1 (configuration not stated) | -28.2% (inactive) | 
CC(=O)Nc1cccc(C(=O)OC(C(=O)c2ccc(C)c(C)c2)c2ccccc2)c1 (configuration not stated) |  | 3.98 µM (active)
C[n+]1cc(-c2ccccc2)n2c1CCCCC2 | 18.1% (inactive) | 
CCOC(=O)N1N=C(c2ccccc2)CC1(O)C(F)(F)F (configuration not stated) |  | 10 µM (active)
COc1cc(C(=O)OC(C)C(=O)Nc2ccc3c(c2)OCO3)ccc1OCc1c(C)noc1C (configuration not stated) |  | 11.2 µM (active)
Cn1c(N)nc2c(nc(OCc3ccccc3)n2[C@@H]2O[C@H](CO)[C@@H](O)[C@@H]2O)c1=O | 1.04% [at 11.4 µM] (inactive) | 
O=[N+]([O-])c1cccc2c(Br)[nH]nc12 | 28.7% (inactive) | 

SMILES | activity, negative = inhibition | AC50
Cn1c(=O)c2c(ncn2CC(COCc2ccccc2Cl)OCc2ccccc2Cl)n(C)c1=O (configuration not stated) |  | 15.8 µM (active)
CCC(C)(C(=O)NC1CCCC1)N(CC1CCCO1)C(=O)c1ccc2c(c1)OCO2 (configuration not stated) | -11.3% (inactive) | 
CCCCOc1ccc(CC(=O)NO)cc1 | -15.6% [at 25.6 µM] (inactive) | 
CN(C)c1ncc2nc(-c3cccs3)c(=O)n(CCc3ccccc3)c2n1 | -18.9% (inactive) | 
O=C(O)c1ccc(C(=O)Nc2cccc3ccccc23)c(C(=O)O)c1 | -2.72% [at 11.4 µM] (inactive) | 
N#Cc1ccccc1-c1ccc2ncnc(N3CCNCC3)c2c1 | 26.5% [at 2.29 µM] (inactive) | 
CC1=C(C(=O)OCc2ccccc2)C(c2ccc(Cl)cc2)NC(=O)N1CCCCCC(=O)O (configuration not stated) |  | 12.6 µM (active)
CN(C)C(=O)c1ccc(-c2ccc3ncnc(N4CCNCC4)c3c2)cc1 | 6.81% [at 2.29 µM] (inactive) | 
NC(N)=N/N=C(/c1ccccc1)c1ccc(O)cc1O | -9.7% [at 11.4 µM] (inactive) | 
N#C/C(=C\c1cc([N+](=O)[O-])c(N2CCCCC2)cc1N1CCCCC1)c1nn(-c2ccccc2)c(N)c1C#N |  | 0.316 µM (active)
CCOC(=O)c1[nH]c2ccc(Cl)cc2c1-c1ccccc1 | -19.7% (inactive) | 
Cc1ccc(Cn2ccc(NC(=O)c3cc4nc(-c5ccco5)cc(C(F)(F)F)n4n3)n2)cc1 | -18.3% (inactive) | 
CN1CCC(n2[nH]c(-c3ccccc3)c(Cc3ccccc3)c2=O)CC1 | 0.284% [at 11.4 µM] (inactive) | 
c1ccc(CNc2ccnc(-c3ccoc3)n2)cc1 | -18.3% [at 2.29 µM] (inactive) | 
CN(C)c1ccc(/C=C2/C(=O)N(c3ccc([N+](=O)[O-])cc3)N=C2N2CCOCC2)cc1 | -9.26% (inactive) | 
C[C@H](CCC(=O)NCC(=O)O)[C@H]1CC[C@H]2[C@H]3[C@@H](C[C@@H](O)[C@]12C)[C@]1(C)CC[C@H](O)C[C@@H]1C[C@@H]3O | -14.1% [at 25.6 µM] (inactive) | 
Cn1c(CCC(=O)Nc2ccc(N3CCOCC3)cc2)nc(=O)c2ccccc21 | 13.8% (inactive) | 
CCOc1nc(NC(C)C)nc(NC(C)C)n1 | 1.15% (inactive) | 
COc1ccc(C2/C(=C(/O)c3ccccc3)C(=O)C(=O)N2c2ccccn2)c(OC)c1 (configuration not stated) |  | 15.8 µM (active)
CN(C)c1ccc(/C=N\NC(=O)c2cnc3ccccc3c2)cc1 | -6.78% [at 11.4 µM] (inactive) | 
CCN1C(=O)[C@H]2[C@@H]3[C@H](O)[C@H](O)CC(=O)[C@H]3CC[C@H]2C1=O | 17.2% [at 11.4 µM] (inactive) and 0.779% [at 11.4 µM] (inactive) | 
O=C(O)CCCCCCCC(=O)O | 4.79% (inactive) | 
CCSc1nnc(NC(=O)C(C(F)(F)F)C(F)(F)F)s1 |  | 7.94 µM (active)

SMILES | activity, negative = inhibition | AC50
O=c1c(-c2nc3ccccc3s2)cccn1Cc1ccccc1 |  | 3.16 µM (active)
NC(=O)c1ccccc1-c1nc(-n2ccnc2)c2ccccc2n1 | 8.72% [at 2.29 µM] (inactive) | 
O=C(CCCCCn1c(=S)[nH]c2cc3c(cc2c1=O)OCO3)N1CCN(C2CCCCC2)CC1 |  | 1.12 µM (active)
CN(C)C(=C(C#N)C#N)N1CCN(c2ccc(Cl)c(Cl)c2)CC1 |  | 12.6 µM (active)
C[C@@]1(C(NC(=O)c2cccs2)c2ccc(-c3ccccc3)cc2)C[C@H]1C1CCCCC1 (some centres not stated) | -29.1% (inactive) | 
Cc1oc2c(C)c(O)ccc2c(=O)c1-c1ccc2ccccc2n1 | -13.7% (inactive) | 
NC(=O)c1ncn([C@@H]2O[C@@H](CO)[C@@H](O)[C@H]2O)c1O | -6.99% (inactive) | 
CN(C)CN1C(=O)S/C(=C2/C(=O)N(CN(C)C)c3ccccc32)C1=O | -9.33% [at 11.4 µM] (inactive) | 
O=C(c1ccc(COc2ccc(F)cc2)o1)n1cccn1 |  | 17.8 µM (active)
CC1CCN(CC(=O)N2c3ccccc3Sc3cc4ccccc4cc32)CC1 | -17.9% [at 11.4 µM] (inactive) | 
Cc1ccc(N=Nc2c(N)n(-c3ccccc3)[nH]c2=O)cc1 |  | 7.94 µM (active)
COCC(=O)N1CCC2(CC1)CN(C(=O)Nc1ccc(OC)cc1)C2 | -5.72% (inactive) | 
COc1cc([C@H](O)C(=O)O)ccc1O | 13.8% (inactive) | 
CC1CCN(C(NC(=O)c2ccco2)C(=O)c2ccccc2)CC1 (configuration not stated) |  | 2.51 µM (active)
O=C(CSc1nc2ccccc2c(=O)n1CCCC(=O)N1CCCC1)NCc1ccco1 |  | 7.08 µM (active)
COCCn1c(=O)c(CCc2ccccc2)nc2cnc(Oc3ccc(OC)cc3)nc21 |  | 10 µM (active)
CCCCOc1ccc(CNn2c(C)nc3ccccc3c2=O)cc1 |  | 4.47 µM (active)
O=C(Nc1ccc(Br)cc1)C1CCC(=O)N1Cc1ccccc1Cl (configuration not stated) |  | 0.447 µM (active)
COc1ccccc1CN1CC[C@@]2(CCCN(C(=O)c3ccco3)C2)C1 | 5.94% (inactive) | 
COC(=O)c1sccc1NC(=O)CSc1ccc(Cl)cc1 |  | 15.8 µM (active)
O=C(O)CSc1ncnc2sc3c(c12)CCC3 | -25.3% (inactive) | 
COc1cc(OC)cc(C(=O)NCC(=O)OC2CCOC2=O)c1 (configuration not stated) | -19.6% (inactive) | 
CC1(C)OC(=O)NC1=O | 1.46% [at 25.6 µM] (inactive) | 

From PubChem BioAssay AID1851 (National Center for Advancing Translational Sciences (NCATS), 2009)
